{"source": "PubChem BioAssay (NCI)", "note": "“And” between values parts separate entries of the source, which are not always exact repeats. Equal entries are not always repeated. Compounds without any hit were thinned out: in the full panel of roughly 79,000, 15% have a hit. Unmarked numbers belong to inactive results. The source made the active and inactive calls. Cut-off read from the data, not from the text of the source: active = growth inhibition above about 70%; inactive = the rest."}
{"assay": "NCI Yeast Anticancer Drug Screen. Data for the bub3 strain (AID 167)", "conditions": "S. cerevisiae bub3 mutant strain, at 50.0 µM, stronger effect = higher value", "in_short": "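Part of a panel of yeast mutants defective in DNA damage repair or cell cycle regulation. Each strain is grown with compound, and inhibition is calculated relative to solvent-treated cultures.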"}
{"molecule": "COc1cccc2c1C(=O)c1c(O)c3c(c(O)c1C2=O)CC(O)(C(=O)CO)CC3OC1CC(N2CCOCC2C#N)C(O)C(C)O1", "note": "(configuration not stated)", "growth inhibition": "88.2% (active)"}
{"molecule": "CNC(P(=O)([O-])[O-])P(=O)([O-])[O-].N.N.[Pt+2]", "growth inhibition": "-8.65%"}
{"molecule": "OC1C2CCCCN2C[C@@H](O)[C@H]1O", "note": "(some centres not stated)", "growth inhibition": "12%"}
{"molecule": "[CH3][Sb]([CH3])([CH3])([O]C(=O)C(Cl)Cl)[O]C(=O)C(Cl)Cl", "growth inhibition": "-1.7%"}
{"molecule": "C[N+]1(C)CCN(c2ccccc2)CC1", "growth inhibition": "-8.9%"}
{"molecule": "COC(=O)C1=CO[C@@H](C)[C@@H]2CN3CCc4c([nH]c5cc(OC)ccc45)[C@H]3C[C@H]12", "growth inhibition": "-2.05%"}
{"molecule": "C=C1CCC2CC1C2(C)C", "note": "(configuration not stated)", "growth inhibition": "10.3% and 0.05% and -6.7%"}
{"molecule": "CCC(C)C1(CCc2ccccc2)C(=O)NC(=O)NC1=O", "note": "(configuration not stated)", "growth inhibition": "10.4%"}
{"molecule": "Br[CH](Br)[Hg][c]1ccccc1", "growth inhibition": "99.2% (active)"}
{"molecule": "CC1C2Cc3ccc(O)cc3C1(C)CCN2C", "note": "(configuration not stated)", "growth inhibition": "35%"}
{"molecule": "CCOC(=O)C1C(=O)C(=O)N2CCc3c([nH]c4ccccc34)C12", "note": "(configuration not stated)", "growth inhibition": "-3%"}
{"molecule": "CN(C)CCC(O)c1c[nH]c2ccccc12", "note": "(configuration not stated)", "growth inhibition": "1.15%"}
{"molecule": "CCC1(c2ccccc2)C(=O)N(CCCl)C(=O)N(CCCl)C1=O", "growth inhibition": "12.2%"}
{"molecule": "CC1(C)SC2C(NC(=O)Cc3ccccc3)C(=O)N2C1C(=O)O", "note": "(configuration not stated) (tested in a mixture with another compound)", "growth inhibition": "-12.3%"}
{"molecule": "COc1ccc(-c2c[se]c(=S)s2)cc1", "growth inhibition": "4.2%"}
{"molecule": "COc1cccc(C=C(C#N)C#N)c1", "growth inhibition": "14.6%"}
{"molecule": "COP(=O)(OC)OC1C(=O)NC(=O)NC1=O", "growth inhibition": "7.2%"}
{"molecule": "Cc1cc(N(CCCl)CCCl)ccc1C1N(Cc2ccc(N(C)C)cc2)CCN1Cc1ccc(N(C)C)cc1", "growth inhibition": "1.6%"}
{"molecule": "O=C(NC1CCCCC1)c1c(O)[nH]c(=S)[nH]c1=O", "growth inhibition": "-4.9%"}
{"molecule": "O=C(NCCN1CCOCC1)c1ccc2cc(C(=O)N3CC(CCl)c4ccc([N+](=O)[O-])cc43)[nH]c2c1", "note": "(configuration not stated)", "growth inhibition": "89.8% (active)"}
{"molecule": "Cc1cc(Cc2cc(C)c(NC(=O)C(=O)C3C(=O)NC(=S)NC3=O)c(C(C)C)c2)cc(C(C)C)c1NC(=O)C(=O)C1C(=O)NC(=S)NC1=O", "growth inhibition": "8.55%"}
{"molecule": "O=C(Cc1cccc([N+](=O)[O-])c1)Nc1cccc(S(=O)(=O)F)c1", "growth inhibition": "16.6%"}
